Experimental data from PubChem BioAssay AID463173 (ICCB-Longwood Screening Facility, Harvard Medical School, 2010).
The whole screen tested about 52,000 compounds, of which about 4,300 (8.3%) were called active. The entries come from a sample that favours actives as a whole. Values without a mark were called inactive. No stated cut-off is given here; in the data, active means survival mostly below about 52% (no sharp cut-off); inactive means mostly above about 56%.

system: DeltatarO mutant; assay: S. aureus survival, RN4220 and DeltatarO strains – OD600, teichoic acid synthesis inhibitors, primary screen (AID 463173); conditions: S. aureus RN4220 wild type/DeltatarO growth, OD600, 18 h, hits give low values, screened at 18.75 µg/mL (by protocol)

SMILES	survival
CC(=O)Nc1ccc(NC(=O)C2CCN(S(=O)(=O)c3ccc4c(c3)CCCC(=O)N4)CC2)cc1	85%
O=C(NCCc1ccccc1)c1cc(-c2ccc(Cl)c(Cl)c2)on1	57%
COC(=O)C1C(=O)C2=C(CC1C)Nc1ccccc1NC2c1ccc(N(C)C)cc1 (stereo unspecified)	79%
CC(C)NC(=O)c1ccc(CSc2nc3ccncc3n2Cc2cccc(F)c2)cc1	77%
CCOC(=O)c1cc(NC(=O)c2ccc(F)cc2)c(=O)n2c1oc1ccc(Cl)cc12	127%
Cc1ccccc1Cn1c2ccccc2c2cnn(CC(=O)N3CCC(C)CC3)c(=O)c21	41%
Cc1ccc(C(=O)CC2(O)C(=O)N(Cc3ccccc3F)c3ccccc32)cc1 (stereo unspecified)	60%
Cc1ccc(C)c(NC(=O)CC2NCCNC2=O)c1 (stereo unspecified)	79%
Cc1cccc(NC(=O)CN(c2ccc(C(C)C)cc2)S(=O)(=O)c2c(C)nn(C)c2C)c1C	42% (active)
CC(=O)c1ccc(NC(=O)CCSc2nc(-c3ccco3)cc(C(F)(F)F)n2)cc1	46%
COc1ccc(C(=O)O)cc1Nc1nc2ccc(C)cc2n2cnnc12	117%
CCCn1ccc2c(OCC(=O)Nc3ccccc3OCC)cccc2c1=O	102%
Cc1ccc(-c2csc(/C(C#N)=C/c3ccccc3Cl)n2)cc1	21% (active)
CCCOC(=O)c1ccc2c(c1)C(=O)N(c1ccccc1)C2=O	78%
CCOC(=O)C(=O)NCC(c1cccnc1)N1CCN(c2ccccc2)CC1 (stereo unspecified)	65% (active)
COc1ccc(Nc2c(-c3ccccn3)nc3ccc(Cl)cn23)cc1	93%
C=CCc1cccc2cc(C(=O)Nc3cccc(Cl)c3)c(=O)oc12	79%
CCCC(=O)N1CC(=O)Nc2ccc(Cl)cc2C1c1ccccc1 (stereo unspecified)	69%
CCCCN1C(=O)C(O)(CC(=O)c2ccc(C)cc2C)c2cc(Br)ccc21 (stereo unspecified)	11% (active)
COc1cccc(CNC(=O)C(=O)NCC(c2ccco2)S(=O)(=O)c2cccs2)c1 (stereo unspecified)	94%
CCCc1nn2c(=O)cc(COC(=O)c3cccc(NC(=O)c4ccc(OCC)cc4)c3)nc2s1	0% (active)
COc1cccc(-n2c(-c3ccc(C)cc3)cc3c2CC(C)(C)CC3=O)c1	18% (active)
COc1ccc(CNc2nc(-c3ccccc3)nn2C(=O)c2ccccc2OC)cc1	102%

SMILES	survival
O=C(OC1CSc2nc3ccccc3n2C1)c1ccccc1Cl (stereo unspecified)	95%
COc1ccc(CNC(=O)CSc2ncc(S(=O)(=O)c3ccc(Br)cc3)c(=O)[nH]2)cc1	62%
Cc1ccc(CNC(=O)c2ccc(CSCc3c(F)cccc3Cl)o2)cc1	90%
O=C(COCc1cc(-c2cccs2)on1)NCc1ccc(Cl)cc1	64%
CCCN1C(=O)c2[nH]nc(-c3ccccc3O)c2C1c1ccc(OCc2ccccc2)c(OC)c1 (stereo unspecified)	44% (active)
CCc1ccccc1N1CC(c2nc3ccccc3n2CCCCOc2ccccc2)CC1=O (stereo unspecified)	54%
Cc1ccccc1OCC(=O)N1CCC(c2nc3ccccc3s2)CC1	51%
CCOC(=O)c1ccc(NC2SC(=O)N(Cc3cccc(C(=O)O)c3)C2=O)cc1 (stereo unspecified)	60%
CCc1ccc2oc(-c3cccc(NC(=O)C(C)(C)Oc4ccc(Br)cc4)c3)nc2c1	36% (active)
COc1ccccc1NC(=O)c1c(C)cc(C)nc1SCC(=O)c1ccc(Cl)cc1	93%
O=C1[C@@H]2CSC(c3ccc(F)cc3)N2C(=O)N1c1ccc(Cl)cc1 (stereo partly specified)	76%
Cc1ccc(-c2nc3sc(CCNC(=O)c4ccco4)c(C)n3n2)cc1	87%
CCC(=O)N1c2ccccc2CC1C(=O)NCCc1cc(OC)c(OC)c(OC)c1 (stereo unspecified)	129%
Cn1c(=O)c(C(=O)NCCN2CCNCC2)c(O)c2ccccc21	68%
Cc1cccc(C(=O)n2nc(-c3ccco3)nc2NCc2ccccc2)c1	63%
Cc1cccc(NC(=O)c2cc3c(=O)n4cccc(C)c4nc3s2)c1C	65%
CCc1ccccc1NC(=O)Nc1nnc(N(C)Cc2ccccc2)s1	60%
Cc1nc(SCC(=O)Nc2ccc(C)c(Cl)c2)cc(-c2ccccc2)n1	46%
CC(C)c1n[nH]c(=S)n1C	84%
CCOC(=O)c1c(C)n(-c2ccccc2)c2ccc(OC(=O)c3cccc(C)c3)cc12	63%
Cc1ccc2oc(=O)n(CCCOc3ccccc3Cl)c2c1	-4% (active)
CCOc1cccc(NC(=O)c2ccc(F)c(S(=O)(=O)N(CC)c3cccc(C)c3)c2)c1	86%
Cc1cccc(NS(=O)(=O)c2c(C)nc3sccn3c2=O)c1C	108%

SMILES	survival
Nc1cccc(-c2cn3ccccc3n2)c1	96%
COc1ccc(C2CC(=O)NC(NC(=O)c3ccc(Br)cc3)=N2)c(OC)c1OC (stereo unspecified)	86%
COc1ccc(N(CC(=O)Nc2ccc(Cl)cc2C)S(=O)(=O)c2ccccc2)c(OC)c1	113%
CCN(c1ccccc1)c1nnc(NC(=O)Nc2cccc(Br)c2)s1	80%
Cc1nn(C(=O)c2ccc(Cl)cc2)c(C)c1Sc1ccc(Cl)cc1	51% (active)
O=C(OCc1ccccc1)c1ccc(-c2nnn(Cc3ccccc3F)n2)cc1	98%
Cc1ccc(C(=O)Nc2c(-c3ccccc3)nc3ccccn23)cc1	40% (active)
CC(CNC(=O)Cn1ccc2cc(S(=O)(=O)N3CCCCCC3)ccc21)c1ccccc1 (stereo unspecified)	109%
O=C1c2[nH]nc(-c3ccccc3O)c2C(c2cccc(O)c2)N1Cc1cccnc1 (stereo unspecified)	95%
Cc1cccc(Nc2cc(C)nc3nc(-c4ccccc4)nn23)c1	95%
COc1ccccc1OC(C)C(=O)Nc1ccc(-c2nc3ccccc3s2)cc1 (stereo unspecified)	64%
O=C(NCc1ccc(Cl)cc1)c1ccc2oc(=O)n(Cc3ccccc3)c2c1	109%
Cc1ccc(NC(=O)CSc2nnc(C)c(=O)[nH]2)cc1	70%
Cc1cc(C)cc(NC(=O)c2cc(S(=O)(=O)NCCC3=CCCCC3)ccc2F)c1	67%
Cc1ccc2nc(N(Cc3cccnc3)C(=O)CCS(=O)(=O)c3ccccc3)sc2c1	67%
CCOC(=O)C1=C(c2ccccc2)OC(N)=C(C#N)C1c1ccncc1 (stereo unspecified)	87%
COc1ccc(/C=C(/C#N)c2nc(-c3cc4ccccc4oc3=O)cs2)cc1	78%
COc1ccc(OC)c(S(=O)(=O)NCCc2csc3nc(-c4ccccc4)nn23)c1	-1% (active)
COc1ccc(-n2cc(C(=O)OCc3ccc(F)c(F)c3)c3ccccc3c2=O)cc1	98%
COC(=O)c1c(NC(=O)CCCOc2ccc(C)cc2)sc2c1CCCC2	8% (active)
O=C(O)CC(NC(=O)Cc1ccccc1)c1ccccc1 (stereo unspecified)	99%
CCC(=O)N1c2ccccc2CC1C(=O)N1CCN(c2cccc(Cl)c2)CC1 (stereo unspecified)	77%
O=C(CCSCc1cnn(-c2ccccc2)c1-n1cccc1)NCc1ccccc1F	61%

SMILES	survival
Cc1ccc(N(C)C(=O)CC(C)S(=O)(=O)c2ccc3c(c2)NC(=O)CO3)cc1 (stereo unspecified)	120%
COc1cccc(NC(=O)N(Cc2nc3ccccc3c(=O)[nH]2)C2CCCCC2)c1	83%
Cc1cccc(N2C(=O)C3C(C(=O)NC4CC4)C4C=CC3(O4)C2C(=O)NC2CCCC2)c1 (stereo unspecified)	75%
CC(=O)Nc1nonc1-c1nnc(SCC(=O)Nc2ccc(C)cc2)n1-c1ccccc1	53%
O=C(Nc1cc(Cl)cc(Cl)c1)c1ccc(F)c(S(=O)(=O)N2CCCC2)c1	78%
CCOc1ccc(C(=O)Nc2c(C(=O)c3ccc(OC)cc3)oc3ccccc23)cc1	79%
Clc1ccc(-c2noc3ncnc(NC4CCCCC4)c23)cc1	21% (active)
CCc1ccccc1NC(=O)C1(S(=O)(=O)c2ccc(Cl)cc2)CC1	90% (active)
O=C(N=Nc1c(O)[nH]c2ccccc12)C1C2CCCCC21 (stereo unspecified)	95%
Cc1ccc(OC(=O)c2cc(-c3ccc4c(c3)OCCO4)on2)c(C)c1	-2% (active)
Cc1cccc(NC(=O)CSc2nc(=O)n(Cc3ccccn3)c3c2CCC3)c1C	85%
COc1ccccc1OCC(=O)NC1CC(=O)N(c2ccc3c(c2)OCCO3)C1 (stereo unspecified)	67%
CCOc1ccccc1NC(=O)Cn1c(=O)n(CC(=O)NCc2ccccc2Cl)c(=O)c2sccc21	154%
COc1c(C)cc(S(=O)(=O)NCCc2c(C)[nH]c3ccccc23)c(C)c1C	59% (active)
Cc1ccc(-c2noc(-c3ccc(NCc4cccnc4)c([N+](=O)[O-])c3)n2)cc1	104%
COC(=O)c1cc2occc2n1Cc1cccc(C)c1	-6% (active)
CC(=O)c1ccc(NC(=O)CCc2c(C)nc3cc(-c4ccc(Cl)cc4)nn3c2C)cc1	47%
Cc1ccc(Cl)cc1NC(=O)Cn1c(=O)n(Cc2ccc(C(=O)NCc3ccc4c(c3)OCO4)cc2)c(=O)c2ccccc21	90%
COc1ccc(N2CCN(C(=O)c3ccc4nc(N5CCC(C)CC5)sc4c3)CC2)cc1	84%
CCCS(=O)(=O)c1c(S(=O)(=O)CCC)c2cc(C(C)(C)C)ccn2c1C(=O)c1ccccc1	118%
COc1ccc(S(=O)(=O)Nc2ccc3c(c2)CCCN3S(=O)(=O)c2ccc(C)cc2)cc1F	74%
CSc1ccc(-c2ccc3c(c2)OCCO3)nn1	91%
